HTT ATP protect – cytoprotection in Huntington HTT-Q103 PC12 cell model. PC12 HTT-Q103 induced, cytoprotection, ATP luminescence, 40 h. Potency, µM (series often up to 56.4 µM), inactives show cytoprotection (ATP increase), hits mostly activators. 230,000 tested, 0.14% active; active = well fitted curve in the direction sought with a large enough effect; inconclusive = small, poorly fitted or top-dose-only effect, or another doubt; inactive = no such curve, though single readings can be large; an effect the other way counts as inactive or inconclusive; also: % of control where 0% means no effect; nearly all actives have a fitted effect of over 45% in size
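PC12 cells with ecdysone-inducible HTT exon 1 Q103-GFP, induced with 100 nM tebufenozide and co-treated with library compounds in a dose series (1536-well, 1500 cells/well). Cytoprotection read as ATP content by ATPlite luminescence.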
HttQ103 aggreg – inhibitors of mutant huntingtin aggregate formation in PC12 cells | AID 1688 | Potency, µM (titrated, usually from 46.1 µM), without a hit: at the top dose activity change, negative = inhibition, hits mostly inhibitors | PC12 HttQ103-GFP aggregates, Acumen cytometry, 40 h | 220,000 tested, 1.1% active; active = well fitted curve in the direction sought with a large enough effect; inconclusive = small, poorly fitted or top-dose-only effect, or another doubt; inactive = no such curve, though single readings can be large; an effect the other way counts as inactive or inconclusive; also: % is scaled to controls: 0 for no effect and ±100 for the full control effect; nearly all actives have a fitted effect of over 60% in size
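Compounds (qHTS titration) were added to PC12 cells expressing an ecdysone-driven HTT exon 1 Q103–GFP fusion after induction with 100 nM tebufenozide. Aggregate formation was measured as GFP objects in cell lysates.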
ALDH1A1 inh – ALDH1A1 (human) enzyme inhibition; Purified ALDH1A1, NADH fluorescence, propionaldehyde substrate; Potency, µM (top dose mostly 75.3 µM), without a hit: at the top dose activity, negative = inhibition, hits mostly inhibitors; 220,000 tested, 7.3% active; AID 1030;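 also: plate controls were no enzyme wells and a reference inhibitor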
Target sequence (P00352 whole entry, looked up): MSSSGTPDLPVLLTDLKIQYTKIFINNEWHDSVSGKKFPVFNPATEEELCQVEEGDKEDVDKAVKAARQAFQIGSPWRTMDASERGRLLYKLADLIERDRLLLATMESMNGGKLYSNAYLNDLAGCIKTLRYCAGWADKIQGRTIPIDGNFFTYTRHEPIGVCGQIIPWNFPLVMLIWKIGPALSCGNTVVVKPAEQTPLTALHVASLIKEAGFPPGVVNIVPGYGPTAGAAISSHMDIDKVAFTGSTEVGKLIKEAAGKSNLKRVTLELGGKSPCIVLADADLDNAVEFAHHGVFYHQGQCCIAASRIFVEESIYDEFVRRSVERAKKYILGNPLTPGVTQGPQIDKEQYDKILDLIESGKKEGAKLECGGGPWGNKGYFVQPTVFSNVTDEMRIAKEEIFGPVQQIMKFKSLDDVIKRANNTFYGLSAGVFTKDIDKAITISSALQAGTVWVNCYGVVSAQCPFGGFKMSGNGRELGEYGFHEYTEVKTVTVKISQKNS
Lamin A splicing – modulators of lamin A splicing; HeLa LMNA splicing GFP/RFP minigene ratio, 48 h; Potency, µM (highest dose often 46.1 µM), for inactives: top-dose ratio change, negative = inhibition, hits mostly inhibitors; 200,000 tested, 0.01% active; AID 1487; active = well fitted inhibition curve with a large enough effect in the signal ratio, with a control signal flat, not every such curve was filed as active; inconclusive = small, poorly fitted or top-dose-only effect, or effect the other way, or a change in a side signal; the % refers to the signal ratio; also: % is scaled to controls: 0 for no effect and ±100 for the full control effect
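S3 HeLa stable clones carrying a lamin A-EGFP splicing minigene plus DsRed2 were seeded at 600 cells/well in Opti-MEM with 2% FBS, pin-dosed and incubated 48 h at 37°C. Acumen cytometry (488 nm) gave the GFP/RFP total-intensity ratio.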
JMJD2E inh – blocks human JMJD2E demethylase activity; B2RXH2; JMJD2E catalytic domain, FDH-coupled NADH fluorescence (FDH is formaldehyde dehydrogenase); Potency, µM (doses to about 57.1 µM), inactives show at the top dose activity change, negative = inhibition, hits mostly inhibitors; 230,000 tested, 1.6% active; AID 2147;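 also: 0% = wells with enzyme and -100% = buffer wells without enzyme; nearly all actives have a fitted effect of over 50% in size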
HPGD block – inhibitors of human 15-hydroxyprostaglandin dehydrogenase (HPGD) | 150,000 tested, 4.3% active | Potency, µM, for inactives: at the highest dose activity change, negative = inhibition, hits mostly inhibitors | purified HPGD, NADH fluorescence kinetic, PGE2 substrate; also: % is scaled to controls: 0 for no effect and ±100 for the full control effect
Target sequence (P15428 whole entry, looked up): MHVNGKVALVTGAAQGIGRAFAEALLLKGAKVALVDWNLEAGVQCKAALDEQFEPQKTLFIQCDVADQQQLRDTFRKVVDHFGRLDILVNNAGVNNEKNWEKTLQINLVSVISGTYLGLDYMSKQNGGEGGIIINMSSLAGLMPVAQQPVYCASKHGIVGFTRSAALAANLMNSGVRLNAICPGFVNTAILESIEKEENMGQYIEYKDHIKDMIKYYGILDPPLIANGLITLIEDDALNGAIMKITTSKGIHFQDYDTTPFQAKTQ
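NADH formation kinetics: reaction with 30 uM PGE2 and 1 mM NAD+ (final), 20 nM enzyme, Tris-HCl pH 8 with Tween 20, after 15 min compound preincubation at room temperature. Fluorescence change, last versus first of five reads.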
Starred values were filed as active, the others as inactive; ? = inconclusive; / = no result given; [ ] = another dose, or the depositor's remark. Shown are actives, neighbours in structure and some others; about 9.2% of the full set was active somewhere. Unless noted, calls follow the shape of the dose curve; as a rule, active = well fitted inhibition curve with a large enough effect (not every such curve was filed as active); inconclusive = small, poorly fitted or top-dose-only effect, or another doubt; inactive = no such curve, though single readings can be large or run the other way. Potency is read from the fitted curve at half-maximal effect.

SMILES | HTT ATP protect | HttQ103 aggreg | ALDH1A1 inh | Lamin A splicing | JMJD2E inh | HPGD block
Cc1ccccc1CN1C[C@@H]2C[C@@H](c3cnc(N4CCOCC4)s3)N3CCC[C@@]23C1=O | -69%[10 µM] | 2.5µM* | ? | ? | -25% | /
COc1cc(OC)c(N(C)C(=O)c2sc3nc4n(c(=O)c3c2C)CCCCC4)cc1Cl | / | / | / | 6%[46 µM] | / | /
O=C(c1cccs1)N1CCN(Cc2ccccc2[N+](=O)[O-])CC1 | / | -9% | 25µM* | ? | ? | -5%
Cc1cc(C)cc(N2CN=c3s/c(=C\c4ccco4)c(=O)n3C2)c1 | / | -10% | 9% | -2% | -3% | -15%
O=C(Cn1c(=O)nc(-c2ccccc2)c2ccccc21)NCc1ccc(F)cc1 | / | / | / | -18%[46 µM] | / | /
N/C(=N\OC(=O)c1ccco1)c1ccc(Br)cc1 | -8% | 4% | 3.2µM* | ? | 1% | -11%
CC[n+]1ccc(C[n+]2ccccc2)c2ccccc21 | -10%[10 µM] | -2% | 19µM* | 16% | ? | ?
Cc1cc(C)nc(N2CCC(C(=O)Nc3ccc(Oc4ccccc4)cc3)CC2)n1 | -11%[10 µM] | -4% | 14% | -3% | 14% | 1%
CN(Cc1ccccc1)c1ccc2nnc(-c3ccccc3)n2n1 | / | 35µM* | 7% | ? | ? | -24%
NC(=O)CC[C@@H]1NC(=O)[C@@H]2CCCN2C(=O)c2cc([N+](=O)[O-])cc(I)c2NCCCC[C@@H](C(=O)NC(CC(=O)O)C(N)=O)NC1=O (some centres undefined) | / | 3% | 4% | -5% | -6% | -7%
Cc1ccc(NC(=O)C(NC2CCCC2)c2ccccc2)cc1Cl (centres undefined) | -123% | ? | ? | / | -7% | /
CCN1C(=O)C(O)(CC(=O)c2cccc(-n3cccc3)c2)c2ccccc21 (centres undefined) | 6%[10 µM] | 2%[9.22 µM] | 4.5µM* | 0%[46 µM] | -5% | /
Cc1ccc(/C=N/c2sc3c(c2C#N)CCC3)o1 | 13% | 8% | 10µM* | 6% | ? | 16µM*
O=C(CCCCCN1C(=O)c2ccccc2C1=O)NCCc1nc2ccccc2[nH]1 | -15% | 10% | 11µM* | -3% | -3% | -6%
O=CN(Cc1ccco1)C1(C(=O)NC2CCCCC2)CCCCC1 | 8%[10 µM] | 3% | 14µM* | 0% | 9% | 3%
Cc1nc(Nc2ccc(Cl)c(Cl)c2)sc1C(=O)Nc1ccccc1 | 1%[10 µM] | 25µM* | -6% | ? | ? | -12%
CCOC(=O)c1nnn(-c2nonc2N)c1CN1CCCCCC1 | 23% | 0%[9.22 µM] | 2.2µM* | -1% | -12% | -6%
COc1cccc(Cn2c(=O)c(-c3cccc(F)c3)nc3cncnc32)c1 | -54% | / | -7% | / | / | 20µM*
O=S(=O)(NCCNC/C=C\c1ccc(Br)cc1)c1cccc2cnccc12 | -13%[1.9 µM] | / | / | / | / | /
COc1cccc(S(=O)(=O)Nc2cccc(C(=O)N3CCCCCC3)c2)c1 | / | 4% | 14µM* | ? | 1% | -14%
CC(C)(C)C(=O)/C(C#N)=C/c1cccs1 | 13%[10 µM] | -10%[9.22 µM] | / | / | 11% | /
COc1ccc(N2C(=O)CC(NC3CC3)C2=O)cc1 (centres undefined) | 15%[10 µM] | 3% | -12% | -11% | -8% | -6%
Fc1ccc(-n2[nH]nnc2=S)cc1N1CCCC1 | -25%[0.074 µM] | -9% | 14µM* | 3% | ? | 18µM*
COC(=O)CCC(=O)OC1(C)C(=O)C=C2C=C(c3ccc(C#N)cc3)OC=C2C1=O (centres undefined) | 2% | / | -13% | / | -2% | -8%
Cc1nn(C(C)c2n[nH]c(=S)n2-c2cccc(Cl)c2)c(C)c1[N+](=O)[O-] (centres undefined) | -3%[10 µM] | -8% | 5% | 2% | 3% | 22µM*
SMILES | HTT ATP protect | HttQ103 aggreg | ALDH1A1 inh | Lamin A splicing | JMJD2E inh | HPGD block
CC(=O)c1cn(C)c(=O)[nH]c1=O | -37% | -8% | 6% | ? | -2% | /
Cc1nnc(NC(=O)CSCc2cc(=O)c3cc(Cl)ccc3[nH]2)s1 | / | / | / | 8%[46 µM] | / | /
COCC(=O)Nc1nc(-c2ccc([N+](=O)[O-])cc2)cs1 | -25% | 1% | 1% | / | 7% | /
COc1ccc(OC)c(-c2noc(N3CCN(c4cccc(C(F)(F)F)c4)CC3)n2)c1 | / | / | / | -6%[46 µM] | / | /
O=C(c1ccncc1)N1CCC2(CCCN(c3cccc(-c4ccccc4)c3)C2)CC1 | 17% | / | -9% | / | / | -17%
COc1ccc(NC(=S)Nc2ccc(OCc3ccccc3)cc2)c(OC)c1 | 0%[10 µM] | -5% | 10µM* | ? | -10% | -24%
O=c1c(Cl)c(N2CCN(c3ccccc3)CC2)cnn1C12CC3CC(CC(C3)C1)C2 | 18%[10 µM] | -6% | 10µM* | -13% | -10% | -5%
COc1ccccc1N1CCN(C(=O)c2cnn(C(C)(C)C)c2C2CCN(C(=O)OC(C)(C)C)CC2)CC1 | / | / | / | -5%[46 µM] | / | /
O=C(O)CCC(=O)Nc1ccc(C(=O)OCC(=O)c2ccc(Cl)cc2)cc1 | -9%[10 µM] | -7%[9.22 µM] | 4% | / | 2% | /
Cc1ccc(Cc2c[nH]c(=S)s2)cc1 | 23%[10 µM] | ? | 8.9µM* | / | -7% | /
COC1=CC(=O)C[C@@H](C)[C@@]12Oc1c(Cl)c(OC)cc(OC)c1C2=O | -18% | / | / | / | / | /
NCC(=O)N[C@@H](CCCN=C(N)N)C(=O)NCC(=O)N[C@@H](CC(=O)O)C(=O)N[C@@H](CC(N)=O)C(=O)N1CC[C@@H](C(=O)O)C1 | -16% | / | 11% | / | / | 0%
CCc1ccc(NC(=S)Nc2ccc3[nH]c(=O)[nH]c3c2)cc1 | -16%[10 µM] | -8%[9.22 µM] | ? | 13%[46 µM] | 2% | /
CN1CCN(NC(=O)CN2C(=O)/C(=C/c3ccccc3Cl)SC2=S)CC1 | -5%[10 µM] | 29% | ? | -22% | -9% | 13µM*
CC1Cc2ccccc2N1C(=O)CCNS(=O)(=O)c1ccc2c(c1)CCC(=O)N2 (centres undefined) | 3% | 1% | 16µM* | 1% | 0% | -1%
CCCOn1c(OCC(C)C)nc2ccccc2c1=O | -25%[0.074 µM] | 4% | 22µM* | 16% | 7% | -15%
Nc1nc(-c2ccc(Cl)c(Cl)c2)c(-c2ccncc2)s1 | -1% | / | ? | / | ? | ?
Cc1ccc2nc(SCC(=O)NCc3ccco3)c(C)cc2c1 | -7%[10 µM] | -6%[9.22 µM] | 16µM* | -19%[46 µM] | -23% | /
O=C(NCCSc1c[nH]c2ccccc12)c1ccco1 | 5% | 13% | -2% | -17% | 1% | 16µM*
Nc1nc2c(ncn2[C@@H]2C=C[C@@H](CO)C2)c(=O)[nH]1 | -23%[10 µM] | / | -12%[13.5 µM] | / | / | -15%

Bioassay records deposited in PubChem by National Center for Advancing Translational Sciences (NCATS).
